Measurements published in the supplement of paper PMC6555819.

Tests used:
Experiment in all cases: PBM binding z-score (relative to random genomic background probes); higher = stronger binding; sequences stand for … in GC…GCGATTGACAGCGTAGAATGAAGG
[1] = tested on: RARb homodimer (NR concentration 270 nM)
How it was run: (§1)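 Probes were double-stranded and carried 34-nt variable regions with direct-repeat seeds, single-nucleotide variants, half-site ablations and random human genomic background sequences, printed on custom Agilent 4×180K protein-binding microarrays. Arrays were incubated 1 h with ligand-free nuclear receptor dimers in PBS pH 7.4, 2% milk, 0.02% Triton X-100, 1 mM DTT, 0.2 mg/mL BSA and 0.4 mg/ml salmon testes DNA. Antibodies against each partner (one per run) detected binding, and scanned fluorescence was regression-normalized. Binding z-scores use the random background probes as reference.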

[2] = tested on: RARg:RXRa (NR concentration 270 nM, RXRa partner concentration 90 nM)
How it was run: as §1

[3] = tested on: RARg homodimer (NR concentration 270 nM)
How it was run: as §1

[4] = tested on: RXRa DBDmut IVT, anti-RXR (DBD mutation: RXRa K156A/R161A, NR concentration 90 nM)
How it was run: as §1

[5] = tested on: RXRa homodimer (NR concentration 180 nM)
How it was run: as §1

[6] = tested on: THRa:RXRa (NR concentration 90 nM, RXRa partner concentration 90 nM)
How it was run: as §1

[7] = tested on: THRa homodimer (NR concentration 90 nM)
How it was run: as §1

[8] = tested on: VDR:RXRa (NR concentration 270 nM, RXRa partner concentration 90 nM)
How it was run: as §1

[9] = tested on: VDR homodimer (NR concentration 270 nM)
How it was run: as §1

Row | Sequence | PBM binding z-score [1] | PBM binding z-score [2] | PBM binding z-score [3] | PBM binding z-score [4] | PBM binding z-score [5] | PBM binding z-score [6] | PBM binding z-score [7] | PBM binding z-score [8] | PBM binding z-score [9]
1 | ACTCGTTGGTCAGCTGAGGTCACACACAATTCGG | 4.41 | 4.16 | 4.25 | 1.3 | 4.06 | 5.18 | 5.14 | 4.61 | 3.72
2 | GATACAGGGTTAAGGCCAGAGTACGCGTATTGAT | 1.34 | 1.7 | 1.1 | -0.0819 | 1.76 | 2.05 | 0.861 | 1.05 | 1.02
3 | AGTCAAAGTTCATCTAGGTAAAGTAAGATATGCT | 3.76 | 5.67 | 6.09 | 4.8 | 5.07 | 3.07 | 0.199 | 4.84 | 5.29
4 | CCTAGCAGGCCAATCTGGGTCACGCAAGGCTTGA | 2.43 | 1.86 | 1.9 | -0.504 | 1.69 | 3.99 | 0.767 | 1.14 | -0.0889
5 | GCTAGTTGGTCAGTAAAAGGTCACACTCCGGTCG | 5.07 | 5.14 | 4.48 | 0.827 | 5.23 | 3.58 | 2.19 | 3.76 | 1.59
6 | GCTTGTAAATCAAGGTTAAGAAAGACTAAGCTAA | 0.189 | 0.539 | 0.0583 | 0.137 | 0.942 | 1.5 | -0.456 | 0.379 | -0.374
7 | TCTGCTAGGTCAGTTGGTCAGCTCACGAGCTGCC | 2.45 | 2.61 | 3.31 | 0.58 | 1.15 | 1.38 | 0.196 | 0.484 | -0.78
8 | CCTAGGTGGTCAAGGTCACACACGCTATAGGTAC | 4.16 | 4.81 | 4.61 | 1.79 | 4.66 | 4.09 | 4.01 | 4.76 | 3.06
9 | TCATATAGGTAAAGTTGAAAGTCGAACGATATGA | 0.521 | 0.699 | 0.882 | 1.02 | 1.15 | 0.311 | -0.665 | 0.583 | 0.121
10 | CTTACTGGGCCAAAAAGGTCATTGATGCCGATAA | 4.5 | 4.8 | 4.65 | 1.08 | 5.37 | 3.21 | 0.313 | – | 2.72
11 | AATACAGGGTCATCGTAGGCCAGATTACGCACAG | 3.54 | 5.85 | 4.96 | 3.82 | 6.58 | 4.42 | 1.56 | 5.22 | 3.35
12 | CCTTACGGGTCACGAGCTTATAGCACGACGAGCG | 3.08 | 5.67 | 5.35 | 1.94 | 6.23 | 3.07 | 0.145 | 3.95 | 0.809
13 | TCGAGTAGGTTACCAATGCGGCATTCAGCTTTCT | -0.23 | 0.0889 | 0.12 | 0.365 | 0.498 | -0.131 | -0.859 | -0.196 | -0.937
14 | AATACAGGGACACTAGGCCAGAGTAGGTACGAAT | 0.487 | 0.347 | 0.984 | 0.0578 | -0.151 | 0.812 | 0.241 | -0.219 | 0.347
15 | ATATGTAGGTTATCGAGTCATTCAGTTTGCGCAT | 0.699 | 0.829 | 0.699 | 0.829 | 0.932 | 0.512 | 0.232 | 1.72 | 0.932
16 | AGTCAAAGTTCAGGCCGAGGTAACGTAAAGCACG | 3.34 | 5.07 | 4.99 | 3.1 | 2.85 | 3.78 | 1.3 | 3.01 | 2.53
17 | TCTAGTAGGTTAGGGGCATTCAGAATGGCGTCGA | 1.31 | 0.656 | 0.586 | 1.42 | 0.98 | 1.03 | 0.797 | 1.04 | 1.39
18 | ATCTCTAGGTACAAGTTCAGTGAATCCCGAGGAT | 1.52 | 0.997 | 1.14 | 1.93 | 0.729 | 0.819 | 0.457 | 1.96 | 2.83
19 | GCTCGGAGGACAAGGTCAGCGCTTTGTCCGTAGA | 3.72 | 3.85 | 4.29 | 0.531 | 3.07 | 3.23 | 1.82 | 1.88 | 0.607
20 | GCGACCGGGGCATCAGCAGGTTACCATAACTTAA | 1.37 | 2.27 | 1.64 | -0.302 | 0.943 | 1.61 | 0.295 | 0.435 | -0.185
21 | AGTCAAAGTTCAGGACGAGGTAACATAAAGCACG | 3.26 | 4.89 | 4.71 | 3.19 | 3.25 | 3.73 | 1.55 | 3.13 | 2.24
22 | GCTAGCAGGCCATTTGGGTCACCCAATGACGGGC | 2.08 | 1.52 | 1.58 | -0.734 | 1.16 | 2.19 | 0.834 | – | 0.435
23 | ATATGTAGGTTACATCCGGGTCATTCCGGCTATG | 2.71 | 3.56 | 2.07 | 1.21 | 2.92 | 3.61 | 2.3 | 3.88 | 2.99
24 | GCTTACGGCTCAAAGGTTATAGCATGAATAGAAT | 1.05 | 1.29 | 0.586 | 0.213 | 1.93 | 1.21 | -0.314 | 0.88 | -0.204
25 | CTCGAAAGGTCCTGCTCAGGTGAGTATACCAAAC | 0.614 | 0.95 | 0.414 | -0.0806 | 0.666 | 2.11 | 0.634 | -0.0691 | -0.488
26 | TGTCAAAGTTCCAAGGTAACGTAAGTATCCACAC | 0.222 | 0.298 | 0.719 | -0.251 | 0.443 | 1.72 | 1.09 | 0.281 | -0.0741
